# Legend:
# Conditions in all cases: concentration: 1 μM,replicates: in singlicate; n = 1
# [1] = tested on: TYK2(JH2domain-pseudokinase)
# TYRO3 = tested on: TYRO3
# ULK1 = tested on: ULK1
# ULK2 = tested on: ULK2
# ULK3 = tested on: ULK3
# VEGFR2 = tested on: T1, VEGFR2
# T1 construct: gene KDR
# VPS34 = tested on: T2, VPS34
# T2 construct: gene PIK3C3
# VRK2 = tested on: VRK2
# WEE1 = tested on: WEE1
# WEE2 = tested on: WEE2
# WNK1 = tested on: WNK1
# WNK2 = tested on: WNK2
# WNK3 = tested on: WNK3
# WNK4 = tested on: WNK4
# YANK1 = tested on: T3, YANK1
# T3 construct: gene STK32A
# YANK2 = tested on: T4, YANK2
# T4 construct: gene STK32B
# YANK3 = tested on: T5, YANK3
# T5 construct: gene STK32C
# YES = tested on: T6, YES
# T6 construct: gene YES1
# YSK1 = tested on: T7, YSK1
# T7 construct: gene STK25
# YSK4 = tested on: T8, YSK4
# T8 construct: gene MAP3K19
# 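Further: KINOMEscan kinase panel screen.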
SMILES,%Inh [1],%Inh (TYRO3),%Inh (ULK1),%Inh (ULK2),%Inh (ULK3),%Inh (VEGFR2),%Inh (VPS34),%Inh (VRK2),%Inh (WEE1),%Inh (WEE2),%Inh (WNK1),%Inh (WNK2),%Inh (WNK3),%Inh (WNK4),%Inh (YANK1),%Inh (YANK2),%Inh (YANK3),%Inh (YES),%Inh (YSK1),%Inh (YSK4)
COc1cc2ncn(-c3cc(OCC4CCCCC4)c(C(N)=O)s3)c2cc1OC [GSK204559],15%,0%,9%,0%,25%,4%,20%,0%,0%,25%,0%,0%,0%,0%,0%,8%,6%,4%,24%,35%
C[C@@H]1CNc2c(sc3ccc4nc(-c5ccncc5)ccc4c23)C(=O)N1,59%,0%,26%,27%,0%,13%,0%,0%,0%,0%,0%,0%,0%,0%,21%,0%,17%,0%,0%,56%
COC(=O)Nc1nc2cc(Oc3ccc(NC(=O)Nc4cc(C(F)(F)F)ccc4Cl)cc3)ccc2[nH]1.Cl [GW697465],30%,3%,17%,0%,10%,64%,35%,4%,8%,11%,8%,11%,49%,48%,0%,0%,13%,29%,4%,84%
Cc1ccc(Nc2ccnc(Nc3ccc4c(c3)CS(=O)(=O)C4)n2)cc1O.Cl [GW579362],99.5%,79%,55%,2%,99.5%,93.6%,76%,0%,50%,98.3%,0%,33%,33%,9%,26%,0%,0%,81%,39%,99.1%
CC(=O)Nc1ccc(-c2cc3ncnc(SCC(=O)O)c3s2)cc1,0%,0%,10%,13%,15%,27%,0%,0%,0%,4%,2%,0%,0%,2%,0%,0%,26%,0%,11%,50%
Cn1ccc2ncnc(Oc3ccc(NC(=O)Nc4cccc(C(F)(F)F)c4)c(Cl)c3)c21,0%,0%,0%,0%,1%,98.2%,0%,0%,3%,9%,0%,0%,0%,0%,0%,0%,13%,0%,0%,77%
CS(=O)(=O)c1cccc(CNc2nc(Nc3ccc4c(c3)[C@@H]3C[C@@H]4CNC3=O)ncc2C(F)(F)F)c1,0%,0%,89%,77%,99.9%,98.1%,0%,37%,2%,30%,0%,0%,0%,0%,0%,0%,0%,0%,0%,98.5%
COc1cccc(C2=C(Nc3cccc(Cl)c3)C(=O)NC2=O)c1 [SB-341556],46%,21%,42%,7%,12%,0%,0%,0%,5%,0%,20%,29%,19%,0%,5%,0%,11%,17%,0%,38%
Cn1ccc2ncnc(Oc3ccc(NC(=O)Nc4cccc(C(F)(F)F)c4)c(F)c3)c21,0%,3%,0%,0%,0%,99.1%,0%,0%,43%,0%,0%,0%,0%,7%,0%,0%,1%,0%,0%,68%
OCCn1cc(-c2cnc3nnn(Cc4ccc5ncccc5c4)c3n2)cn1,0%,0%,0%,0%,0%,0%,17%,0%,0%,0%,0%,0%,0%,0%,3%,0%,0%,0%,0%,0%
